High-throughput results as filed in PubChem.
The list is not random: actives were taken first. Their share in the collection is about 2.7%.
pPAFAH FP inh: inhibitors of human plasma PAF acetylhydrolase (pPAFAH); Q13093; recombinant pPAFAH, FP-rhodamine probe fluorescence polarization; inhibition, % at 3.39 µM; 1.5% of 330,000 active; AID 463082;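 active = inhibition above the mean inhibition across the screen plus 3 SD, cut at about 25% in these data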;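 also: inhibitors block binding of the rhodamine activity-based probe so polarization drops; 0% = enzyme with DMSO and 100% = wells lacking pPAFAH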
PAFAH2 inh: inhibitors of human PAFAH2. 0.99% of 340,000 active. inhibition, % at 3.39 µM. Q99487. recombinant PAFAH2, FP-rhodamine activity probe, fluorescence polarization;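 active = inhibition above the mean over all tested compounds plus 3 SD, cut at about 30% in these data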;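 also: inhibitors block probe labeling of enzyme so polarization drops; 0% = enzyme with DMSO and 100% = wells lacking PAFAH2 protein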
PAFAH1B3 inh: PAFAH1B3 (human) inhibition; Q15102; recombinant PAFAH1B3, FP-rhodamine probe, fluorescence polarization; inhibition, % at 3.39 µM; 0.28% of 340,000 active;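 active = inhibition above the screen-wide average of all tested compounds plus 3 SD, cut at about 25% in these data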;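 also: 0% = enzyme with DMSO only and 100% = wells lacking PAFAH1B3 protein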
Target sequence (Q15102 whole entry, looked up): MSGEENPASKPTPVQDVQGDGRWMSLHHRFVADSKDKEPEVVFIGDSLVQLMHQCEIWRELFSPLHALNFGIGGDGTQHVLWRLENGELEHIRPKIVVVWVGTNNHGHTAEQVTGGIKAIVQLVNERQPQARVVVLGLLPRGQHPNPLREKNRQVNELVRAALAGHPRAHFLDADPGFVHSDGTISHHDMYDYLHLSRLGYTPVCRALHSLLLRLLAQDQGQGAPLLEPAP
TCR CD3 inh: human TCR-CD3 binding inhibition; TAMRA-labeled TCR probe fluorescence, biochemical; inhibition, % at 9.4 µM; 0.37% of 360,000 active; AID 651800; in the data active = inhibition above about 19%;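 also: recombinant mutant TCR 2C K166C tagged with TAMRA read by polarization; 0% = receptor in buffer alone and 100% = receptor with positive control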
PAFAH1B2 inh: PAFAH1B2 (human) inhibition | P68402 | recombinant PAFAH1B2, FP-rhodamine activity probe, fluorescence polarization | inhibition, % at 3.39 µM | 1.2% of 340,000 active;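 active = inhibition above the mean of all tested compounds plus 3 SD, cut at about 24% in these data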;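 also: 0% = enzyme with DMSO and 100% = wells lacking PAFAH1B2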
Target sequence (P68402 whole entry, looked up): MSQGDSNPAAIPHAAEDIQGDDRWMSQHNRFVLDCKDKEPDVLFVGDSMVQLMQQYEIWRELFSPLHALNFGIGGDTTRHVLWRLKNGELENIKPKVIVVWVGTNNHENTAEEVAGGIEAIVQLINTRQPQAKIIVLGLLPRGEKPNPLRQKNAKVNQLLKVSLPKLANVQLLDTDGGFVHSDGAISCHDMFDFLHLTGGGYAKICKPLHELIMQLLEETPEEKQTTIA
pPAFAH FP conf: confirmation of human plasma PAF acetylhydrolase (pPAFAH) inhibitors. 72% of 2,300 active. shares compounds with pPAFAH FP inh. inhibition, % at 3.39 µM. recombinant pPAFAH, FP-Rh probe fluorescence polarization;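 active = mean inhibition of the triplicate above the hit cutoff set for the earlier primary screen, cut at about 25% in these data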;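 also: 0% = enzyme with DMSO and 100% = wells lacking pPAFAH enzyme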
* = called active by the depositor.

For C=CCOc1ccccc1CN(CCc1ccccc1)C(=O)c1cccc(S(C)(=O)=O)c1 the results were pPAFAH FP inh -0.1, PAFAH2 inh 9.1, PAFAH1B3 inh 2.3, TCR CD3 inh -1.9 and PAFAH1B2 inh 7.4.
O=C1NC(=S)S/C1=C\c1ccc(SCc2ccccc2)o1 was read as pPAFAH FP inh 40.1*, PAFAH2 inh 21.4, PAFAH1B3 inh 9.0, TCR CD3 inh 4.5, PAFAH1B2 inh 70.9* and pPAFAH FP conf 58.1*.
`O=[N+]([O-])c1c(NCCCO)cc(SCc2ccco2)c2nonc12` gave pPAFAH FP inh 59.5*, PAFAH2 inh 1.1, PAFAH1B3 inh 9.2, TCR CD3 inh 11.4, PAFAH1B2 inh 6.2 and pPAFAH FP conf -2.2.
`O=C1c2cccc(O)c2C(=O)c2c(O)cccc21` gave pPAFAH FP inh 14.2.
For COc1ccc(S(=O)(=O)CC(=O)c2cc3cc(Br)ccc3oc2=O)cc1 the results were pPAFAH FP inh 37.4*, PAFAH2 inh 16.9, PAFAH1B3 inh 8.4, TCR CD3 inh -2.5, PAFAH1B2 inh 17.6 and pPAFAH FP conf 32.6*.
`Cc1ccc(C(=O)N2CCCC(CCC(=O)N3CCN(c4ccccn4)CC3)C2)cc1C` (stereo unspecified) gave pPAFAH FP inh 34.9*, PAFAH2 inh 2.8, PAFAH1B3 inh 5.3, TCR CD3 inh 0.1, PAFAH1B2 inh -2.0 and pPAFAH FP conf 22.2.
Screening COc1cccc(N=Nc2ccc(O)c3ncccc23)c1 returned pPAFAH FP inh 59.8*, PAFAH2 inh 4.8, PAFAH1B3 inh 8.7, TCR CD3 inh -0.2, PAFAH1B2 inh 5.5 and pPAFAH FP conf 25.3*.
O=C(N/N=C/c1cc(Br)ccc1O)c1ccncc1 was read as pPAFAH FP inh 8.0, PAFAH2 inh 3.8, PAFAH1B3 inh 10.7, TCR CD3 inh -11.4 and PAFAH1B2 inh 4.1.
`COc1ccccc1Nc1nc(-c2ccc3c(c2)NC(=O)CO3)cs1` gave pPAFAH FP inh 20.6, PAFAH2 inh -1.5, PAFAH1B3 inh 19.8, TCR CD3 inh 0.9 and PAFAH1B2 inh 0.5.
For CN(C)c1ncnc2c1NC1=C(S2)C(=NCCCC(=O)O)CC(C)(C)C1 the results were pPAFAH FP inh 1.0, PAFAH2 inh -2.5, PAFAH1B3 inh -2.1, TCR CD3 inh 4.9 and PAFAH1B2 inh 3.1.
`O=C(O)c1ccc([N+](=O)[O-])c2c1C(=O)c1ccccc1C2=O` gave pPAFAH FP inh 4.5, PAFAH2 inh 16.2, PAFAH1B3 inh 14.6, TCR CD3 inh -2.2 and PAFAH1B2 inh 14.2.
Screening COc1ccc(CCN2CC(=O)N3CCc4ccc(N5CCOCC5)cc4C3CC2=O)cc1OC (stereo unspecified) returned TCR CD3 inh 1.6.
Screening COC(=O)CSc1ccc(S(=O)(=O)N2CCOCC2)cc1[N+](=O)[O-] returned pPAFAH FP inh 1.0, PAFAH2 inh 2.6, PAFAH1B3 inh 6.0, TCR CD3 inh 3.4 and PAFAH1B2 inh 6.3.
CC(C)(C)OC(=O)N1CCC(C(=O)Nc2ccc(C(=O)NCc3ccccc3)cc2)CC1 was read as PAFAH2 inh -3.5, PAFAH1B3 inh 9.7, TCR CD3 inh -1.5 and PAFAH1B2 inh 8.4.
CCCN(CC(=O)Nc1ccccc1C)C(=O)c1ccc(N2CCCC2)c([N+](=O)[O-])c1 was read as pPAFAH FP inh 18.3, PAFAH2 inh 7.1, PAFAH1B3 inh 8.3, TCR CD3 inh -1.9 and PAFAH1B2 inh 3.1.
CN(C)c1ccc(C(=O)OCC(=O)NCCC2=CCCCC2)cc1 was read as pPAFAH FP inh 37.7*, PAFAH2 inh 79.6*, PAFAH1B3 inh -1.4, TCR CD3 inh -1.0, PAFAH1B2 inh 0.7 and pPAFAH FP conf 24.2.
Screening CCC(=O)c1ccccc1OCCCN1CCC(Cc2ccccc2)CC1 returned pPAFAH FP inh 1.2, PAFAH2 inh 0.9, PAFAH1B3 inh 4.7, TCR CD3 inh -2.2 and PAFAH1B2 inh 9.6.
`CCc1ccc(NS(=O)(=O)c2ccc3c(c2)oc(=O)n3C)cc1` gave pPAFAH FP inh 58.3*, PAFAH2 inh 1.2, PAFAH1B3 inh 5.4, TCR CD3 inh 0.0, PAFAH1B2 inh 6.2 and pPAFAH FP conf 47.0*.
`O=C(Oc1ccc(-c2ccccc2)cc1)N1CCCCC1` gave pPAFAH FP inh 44.2*, PAFAH2 inh -0.1, PAFAH1B3 inh 3.3, TCR CD3 inh 1.4, PAFAH1B2 inh 6.5 and pPAFAH FP conf 80.7*.
CC(=O)O[C@@H]1C=C[C@@H](C#Cc2ccc(C(C)(C)C)cc2)O[C@@H]1COC(=O)NC(C)C was read as TCR CD3 inh -1.0.
For CC1CC(=O)c2c(cc3c(-c4c(O)cc(O)c5c(O)c6c(cc45)OC(C)CC6=O)c(O)cc(O)c3c2O)O1 (stereo unspecified) the results were pPAFAH FP inh 80.0*, PAFAH2 inh 61.5*, PAFAH1B3 inh 76.1* and PAFAH1B2 inh 53.3*.
Screening COc1ccc2[nH]c(C(=O)O)c(NS(=O)(=O)c3ccc(C)c(C)c3)c2c1 returned pPAFAH FP inh 10.1, PAFAH2 inh 6.6, PAFAH1B3 inh 8.6, TCR CD3 inh 4.0 and PAFAH1B2 inh 18.3.
`CCOc1ccc(C(C)=O)cc1COc1ccc(C)nc1[N+](=O)[O-]` gave pPAFAH FP inh 8.3, PAFAH2 inh 0.8, PAFAH1B3 inh 5.8, TCR CD3 inh -7.7 and PAFAH1B2 inh -0.3.
`N#C/C=C1/NC(=O)c2ccccc2S1` gave pPAFAH FP inh 56.6*, PAFAH2 inh -2.2, PAFAH1B3 inh 3.8, TCR CD3 inh -6.9, PAFAH1B2 inh -1.9 and pPAFAH FP conf 5.3.
Screening COc1ccc(S(=O)(=O)Nc2cccc(N(C)S(C)(=O)=O)c2)cc1C returned pPAFAH FP inh -2.7, PAFAH2 inh 0.5, PAFAH1B3 inh -4.3, TCR CD3 inh -4.0 and PAFAH1B2 inh -0.3.
Cc1ccc(-c2noc(N=O)c2NO)cc1 was read as pPAFAH FP inh -4.3 and TCR CD3 inh -3.4.
COCCN=c1scc(-c2cccs2)n1/N=C(\C)c1ccco1 was read as pPAFAH FP inh 6.2, PAFAH2 inh -0.7, PAFAH1B3 inh -3.5, TCR CD3 inh -4.6 and PAFAH1B2 inh -3.1.
Screening CC(=O)Nc1c(NCC(C)C)c2ccccc2oc1=O returned pPAFAH FP inh -2.3, PAFAH2 inh -1.3, PAFAH1B3 inh 6.5, TCR CD3 inh -2.5 and PAFAH1B2 inh 2.2.
For O=C(Nc1ccc(CN2CCS(=O)(=O)CC2)cc1)c1ccc(Cl)cc1 the results were pPAFAH FP inh 14.9, PAFAH2 inh 2.5, PAFAH1B3 inh 8.3, TCR CD3 inh -6.5 and PAFAH1B2 inh 2.1.
Screening O=C(Nc1ccc(S(=O)(=O)Nc2ccccc2)cc1)C1COc2ccccc2O1 (stereo unspecified) returned pPAFAH FP inh 40.0*, PAFAH2 inh -7.5, PAFAH1B3 inh 5.8, TCR CD3 inh 3.5, PAFAH1B2 inh -5.7 and pPAFAH FP conf 35.3*.
